# Assay results from PubChem BioAssay.
# Activity calls are given as the source filed them.
# Experiments:
# Albumin (Bos taurus) = Albumin (Bos taurus) (UniProt P02769); experiment: compounds binding labelled BSA control protein – biochemical, small-molecule microarray, Alexa647 label, 635/667 nm fluorescence, artefact control for SMM control protein annotation, profiling panel (AID 1118); conditions: BSA-A647 binding, fluorescence 635 nm, higher = more signal;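 also: score merges 667 nm emission intensity and signal-to-noise per printed compound spot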
# Albumin (Bos taurus), sequence (P02769 whole entry, looked up): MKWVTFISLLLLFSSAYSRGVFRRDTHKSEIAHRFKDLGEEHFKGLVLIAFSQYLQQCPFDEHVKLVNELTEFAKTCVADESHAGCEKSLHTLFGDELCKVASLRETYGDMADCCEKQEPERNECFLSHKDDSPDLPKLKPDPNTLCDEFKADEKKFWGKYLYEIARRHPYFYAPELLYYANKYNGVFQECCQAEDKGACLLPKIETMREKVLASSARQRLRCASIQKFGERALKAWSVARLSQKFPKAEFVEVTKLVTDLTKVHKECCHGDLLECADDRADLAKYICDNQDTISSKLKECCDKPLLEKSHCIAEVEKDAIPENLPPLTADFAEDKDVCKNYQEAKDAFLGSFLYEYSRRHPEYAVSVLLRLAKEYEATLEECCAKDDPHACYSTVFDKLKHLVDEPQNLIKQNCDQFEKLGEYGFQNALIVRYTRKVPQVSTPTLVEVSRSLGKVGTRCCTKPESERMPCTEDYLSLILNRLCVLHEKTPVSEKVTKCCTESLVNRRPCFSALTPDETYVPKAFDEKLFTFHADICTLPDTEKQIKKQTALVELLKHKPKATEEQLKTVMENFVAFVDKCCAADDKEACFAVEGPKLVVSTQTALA
# [1] = probe aXIP binding to arrayed compounds – biochemical, NeuroSMM set, 635/667 nm fluorescence, primary screen (AID 1119); conditions: small-molecule microarray, higher = more signal, called active from +8 up or from −8 down;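 also: probe is the protein aXip251-270 applied at 1 µg/mL to compound-printed slides; binding of probe to printed compounds measured as 667 nm fluorescence plus signal to noise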
# [2] = probe aNOTCH3 binding on compound microarray – biochemical, small-molecule microarray, 635/667 nm fluorescence, primary screen (AID 1120); conditions: higher = more signal;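 also: probe is a biotin-tagged antibody raised against NOTCH3 rather than NOTCH3 protein; score merges spot fluorescence near 667 nm with spot signal to noise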
# [3] = probe aNOTCH2 binding on compound microarray – biochemical, small-molecule microarray, 635/667 nm fluorescence, primary screen (AID 1121); conditions: higher = more signal;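 also: score merges feature fluorescence read at 667 nm with its signal to noise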
# [4] = target: Carbonic anhydrase 2 (Homo sapiens) (UniProt P00918); experiment: compounds binding carbonic anhydrase 2 – biochemical, small-molecule microarray, Alexa647-labelled CAII, profiling panel (AID 1122); conditions: CAII-A647 binding fluorescence, higher = more signal
# [5] = COS7 lysate on small-molecule microarray, probe aHis, 635 nm (AID 1123); conditions: COS7 cell lysate, fluorescence, higher = more signal;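 also: z-score combines 667nm fluorescence intensity with signal-to-noise per printed compound spot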
# [6] = probe aLAP1 signal on lysate-treated microarray – cell lysate, small-molecule microarray, COS7 lysate, primary screen (AID 1124); conditions: probe aLAP1, fluorescence, higher = more signal;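 also: lysate comes from COS7 cells expressing LAP1 and is applied at 0.3 µg/mL; score merges spot fluorescence near 667 nm with signal-to-noise over triplicate slides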
# Sam68 (KHDRBS1) = experiment: compounds binding KHDRBS1 protein – biochemical, small-molecule microarray, 635 nm fluorescence, primary screen (AID 1125); conditions: higher = more signal;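 also: score merges 667 nm channel intensity with signal to noise over triplicate slides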
# [7] = tested on: Chordin-like protein 2 (CHRDL2); experiment: compounds binding chordin-like 2 – biochemical, small-molecule microarray, 635 nm fluorescence, primary screen (AID 1126); conditions: fluorescence 635 nm, higher = more signal;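 also: printed compound slides probed with Chrdl2 protein at 4 µg/mL for 1 h at 4 C; score merges 667 nm emission intensity with signal to noise over three replicate slides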
# [8] = target: Concanavalin-A (Canavalia ensiformis) (UniProt P02866); experiment: compounds binding concanavalin A lectin – biochemical, small-molecule microarray, Alexa647 label, 635 nm, artefact control for SMM control protein annotation, primary screen (AID 1127); conditions: ConA-A647 binding fluorescence, higher = more signal;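 also: z combines 667 nm emission intensity with signal-to-noise across three replicate slides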
# Concanavalin-A (Canavalia ensiformis), sequence (P02866 whole entry, looked up): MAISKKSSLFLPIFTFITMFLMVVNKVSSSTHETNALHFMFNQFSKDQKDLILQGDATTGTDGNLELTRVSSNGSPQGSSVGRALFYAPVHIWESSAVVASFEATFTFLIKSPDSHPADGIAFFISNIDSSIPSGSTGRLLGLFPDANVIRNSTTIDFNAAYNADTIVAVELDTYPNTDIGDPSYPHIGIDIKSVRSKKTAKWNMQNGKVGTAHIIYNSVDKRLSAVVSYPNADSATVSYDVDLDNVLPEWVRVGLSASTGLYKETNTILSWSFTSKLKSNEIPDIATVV
Structure (SMILES),composite z-score (Albumin (Bos taurus)),composite Z-score [1],composite z-score [2],composite z-score [3],composite z-score [4],composite z-score [5],composite z-score [6],composite z-score (Sam68 (KHDRBS1)),composite z-score [7],composite z-score [8]
CCCCC(CC)C(O)C1C=CC2C(=O)N(c3ccccc3)C(=O)C2N1Nc1ccc([N+](=O)[O-])cc1 (stereo not given),0.985,-0.189 (inactive),0.44,-0.161,0.652,1.86,0.914,1.31,0.0772,1.18
CC(=O)N1Cc2ccccc2C[C@]2(N=C(c3ccc(OCCCO)cc3)O[C@@H]2c2ccccc2)C1=O,-0.569,0.581 (inactive),0.0242,-0.0424,0.552,2.87,0.451,1.3,0.15,1.13
COc1ccc([Si](C)(C)[C@H]2[C@H](CCO)O[C@@]3(C(=O)N(Cc4cccc(N5CCCCC5=O)c4)c4ccccc43)[C@@H]2C)cc1,0.378,0.299 (inactive),-0.0984,-0.148,0.394,1.31,0.264,1.15,0.769,1.1
CC1CC/C=C\[C@H]2OC34C=CCN(CCN5CCOCC5)C(=O)[C@H]3N(CCO)C(=O)[C@@H]4C2C(=O)O1 (stereo not given in full),-0.0406,0.377 (inactive),-0.22,-0.104,0.802,-0.265,0.973,-2.29,-1.02,-0.889
CC(=O)NCCCC[C@@H]1NC(=O)[C@@H]2C[C@H](C(=O)O)[C@H](c3ccc(O)cc3)N2C1=O,-0.757,1.77 (inactive),-0.594,-0.1,0.658,-0.0142,-0.0574,-1.04,-0.755,0.092
NC(=O)NCC#Cc1ccc2c(c1)[C@]1(C(=O)N2)[C@H](C(=O)O)[C@H]2C(=O)O[C@H](c3ccccc3)[C@H](c3ccccc3)N2[C@@H]1c1ccccc1OCCO,0.501,0.434 (inactive),0.199,0.0505,0.372,0.329,-0.0878,0.685,0.915,1.11
O=C1O[C@@H](c2ccccc2)[C@@H](c2ccccc2)N2[C@@H](c3ccc(O)cc3)[C@]3(C(=O)Nc4ccc(C#CCCO)cc43)[C@@H](C(=O)Nc3nc4ccccc4s3)[C@H]12,0.827,-0.0011 (inactive),-0.0265,-0.115,0.507,0.999,0.887,1.29,-0.0623,0.616
C[C@]12C(=O)N(CCCCCCO)[C@@H]3C(=O)N(c4ccc(Cl)cc4)CC=CC31O[C@@H]1/C=C\CCCOC(=O)C12 (stereo not given in full),0.377,1.82 (inactive),-0.16,-0.136,0.695,2.08,-0.133,0.488,-1.75,-0.403
COc1ccccc1CN1C(=O)c2ccccc2[C@@H](C(=O)NC(C)C)[C@@H]1c1ccc(CO)cc1,-0.374,-0.0458 (inactive),0.338,0.103,0.535,2.32,1.03,1.33,0.565,1.16
NC(N)=NCc1cn(CCc2c[nH]c3ccccc23)nn1,0.566,0.354 (inactive),-0.0647,-0.12,0.633,0.421,0.262,0.714,0.866,0.948
Cc1ccc(S[C@]2(C(=O)O)CC(=O)N(Cc3ccccc3Cl)[C@@H]2c2ccc(CO)cc2)cc1,0.489,-0.173 (inactive),-0.159,-0.0519,0.75,1.72,0.591,-0.503,-0.828,-0.503
COCCOC(=O)N1C(=O)[C@@]2(c3cc(C#Cc4ccc(OC)cc4)ccc31)[C@H](C(=O)NC[C@H](O)c1ccccc1)[C@H]1C(=O)O[C@H](c3ccccc3)[C@H](c3ccccc3)N1[C@@H]2c1ccc(O)cc1,0.148,0.552 (inactive),0.236,-0.154,0.441,1.7,1.48,1.29,0.806,1.16
COCCCNC(=O)[C@]1(Cc2ccccc2N=[N+]=[N-])N=C(c2ccc(OCCCO)cc2)O[C@@H]1c1ccccc1N=[N+]=[N-],0.99,0.0401 (inactive),0.0348,-0.0372,0.666,2.33,-0.0886,1.3,-0.502,1.09
COc1ccc([Si](C)(C)[C@@H]2[C@@H](CCO)O[C@]3(C(=O)N(Cc4cccc(N5C(=O)c6ccccc6Oc6ccccc65)c4)c4ccccc43)[C@H]2C)cc1,0.326,-0.0368 (inactive),-0.157,-0.0712,0.411,1.07,0.594,0.554,-0.245,0.276
NCCCCCNC(=O)[C@@H]1C[C@@H]2C(=O)N[C@@H](CCCCN)C(=O)N2[C@@H]1c1cccc(OCCO)c1,0.104,0.416 (inactive),-0.0168,-0.0637,-0.153,0.043,1.55,0.668,1.18,-0.0079
CN(C)CCCCNC(=O)[C@H]1C[C@H]2C(=O)N[C@@H](CCCCN(C)C)C(=O)N2[C@H]1c1cccc(OCCO)c1,0.418,-1 (inactive),0.0691,-0.237,0.18,2.21,0.518,1.31,1.39,1.14

Structure (SMILES),composite z-score (Albumin (Bos taurus)),composite Z-score [1],composite z-score [2],composite z-score [3],composite z-score [4],composite z-score [5],composite z-score [6],composite z-score (Sam68 (KHDRBS1)),composite z-score [7],composite z-score [8]
CN(C)CCCN1C(=O)[C@@]2(c3ccc([N+](=O)[O-])cc3)CC(=O)N(CC34CC5CC(CC(C5)C3)C4)[C@@H]2c2ccc(CO)cc21,-0.348,-0.184 (inactive),-0.208,-0.0391,0.76,1.08,0.538,0.503,-0.304,0.412
COC(=O)c1c(CC[C@@H](CO)NC(=O)N[C@H](Cn2cc(-c3ccccc3C)nn2)C(C)C)oc(C(C)=O)c1C(=O)OC,0.119,-0.115 (inactive),-0.0731,-0.075,0.0708,-0.363,-0.108,-1.08,-0.767,0.43
C=CC[C@@H](OC(=O)Nc1ccc(OC)cc1)c1ccc(OCCO)cc1,0.384,0.166 (inactive),-0.46,-0.0911,0.709,0.31,-0.347,-0.661,-2,-1.54
CO[C@H]1O[C@H](CO)[C@@H](OC(=O)Nc2ccccc2-c2ccccc2)[C@H](OC(=O)Nc2ccc3c(c2)OCO3)[C@@H]1OC(=O)Nc1ccc2c(c1)OCO2,0.508,0.151 (inactive),0.389,-0.0684,0.735,2.47,0.335,1.3,0.517,0.921
CC(C)C(CO)N1C(=O)[C@]2(C)C3C(=O)OCCC/C=C\[C@H]3OC23C=CCN(c2ccc(Cl)cc2)C(=O)[C@@H]13 (stereo not given in full),-0.187,-0.132 (inactive),-0.157,-0.164,0.853,3.39,0.32,0.36,-0.883,-0.522
CN1C(=O)C2C=CC(C(O)Cc3ccccc3)N(N(c3ccccc3)c3ccccc3)C2C1=O (stereo not given),0.829,0.895 (inactive),0.116,-0.0086,0.613,1.02,0.521,0.805,-0.897,0.325
[N-]=[N+]=NCc1ccccc1[C@H]1OC(c2ccc(OCCCO)cc2)=N[C@@]1(CCS(=O)(=O)c1ccccc1)C(N)=O,0.736,0.0553 (inactive),0.302,0.123,0.878,3.31,1.71,1.3,-0.0208,1.2
C=C(CCCC)C(=O)CC[C@@H](OC(=O)c1cccnc1)c1ccccc1OCCO,-0.326,0.589 (inactive),0.1,-0.0804,0.406,-0.256,0.377,0.44,0.515,-1.51
CCCCN1CC=CC23O[C@@H]4C=CCOC(=O)[C@@H]4[C@H]2C(=O)N(C(C)CO)[C@@H]3C1=O (stereo not given in full),-1.04,-0.527 (inactive),-0.154,-0.118,0.904,-0.819,-0.0435,-1.6,-1.98,-1.33
O=C1OCC=C[C@H]2OC34C=CCN(Cn5nnc6ccccc65)C(=O)[C@H]3N(CCCCCCO)C(=O)[C@@H]4[C@@H]12 (stereo not given in full),-1.02,0.648 (inactive),-0.165,-0.126,0.904,0.718,0.79,0.0126,-0.743,-1.01
COc1ccc([Si](C)(C)[C@H]2[C@H](CC(=O)N3Cc4ccccc4C[C@H]3CO)O[C@@]3(C(=O)N(Cc4cccc(N5CCCCC5=O)c4)c4ccccc43)[C@@H]2C)cc1,0.26,0.424 (inactive),-0.0044,-0.14,0.498,0.951,0.0263,0.724,1.19,1.05
COc1ccc(CCNC(=O)[C@@]2(Sc3ccc(C)cc3)CC(=O)N(Cc3cc(C(F)(F)F)cc(C(F)(F)F)c3)[C@@H]2c2ccc(CO)cc2I)cc1,0.259,1.4 (inactive),-0.193,-0.106,0.684,1.54,0.227,0.677,-0.596,0.759
COCCOC(=O)N1C(=O)[C@@]2(c3cc(C#CC4=CCCCC4)ccc31)[C@H](c1ccccc1OCCO)N1[C@H](c3ccccc3)[C@H](c3ccccc3)OC(=O)[C@H]1[C@@H]2C(=O)N1CCc2cc(OC)c(OC)cc2C1,-0.157,0.0781 (inactive),-0.406,-0.255,0.426,0.641,0.379,1.3,0.774,0.856
O=C1NC(=O)C2C1C=CC(C(O)c1ccc3c(c1)OCO3)N2Nc1ccccn1 (stereo not given),0.939,0.246 (inactive),-0.0324,-0.12,0.555,2.99,0.183,0.153,0.704,0.667
C=C(/C=C/CNS(=O)(=O)c1ccc(C)cc1)[C@H](O)[C@H]1CCCN1S(=O)(=O)c1ccccc1[N+](=O)[O-],0.699,-0.327 (inactive),-0.0932,-0.138,0.305,0.0646,0.394,0.0808,0.547,0.0635
O=C1O[C@H](c2ccccc2)[C@H](c2ccccc2)N2[C@H]1[C@@H](C(=O)O)[C@]1(C(=O)Nc3ccccc31)[C@H]2c1ccc(O)cc1,-0.731,-0.0012 (inactive),-0.135,-0.131,0.673,0.969,1.01,-0.43,-0.632,0.586
